Screening results from PubChem.
PfHsp90 yeast 2: growth inhibition of PfHsp90-expressing yeast, primary screen, antimalarial PfHsp90 inhibitor project, S. cerevisiae, BacTiter-Glo luminescence, single point, set 2; actives 0.32% (n = 310,000); BacTiter-Glo ATP, 48 h; yeast lacking PDR1 and PDR3 efflux regulators; inhibition, % at 9.4 µM;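 active = every replicate shows inhibition above about 80%, whatever the replicate mean, limit read from the data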;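 note: 0% = DMSO neutral controls and 100% = 20 µM radicicol positive controls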
ATG4B inh: ATG4B protease inhibitors, primary screen, biochemical, fluorescence, uHTS | AID 504462, 2011 | ATG4B cleavage of LC3-PLA2, NBD-HPC fluorescence, 1 h | actives 0.51% (n = 340,000) | inhibition, % at 8.33 µM | Cysteine protease ATG4B (Homo sapiens), Q9Y4P1; in the data active = inhibition above about 40%
Target sequence (Q9Y4P1 whole entry, looked up): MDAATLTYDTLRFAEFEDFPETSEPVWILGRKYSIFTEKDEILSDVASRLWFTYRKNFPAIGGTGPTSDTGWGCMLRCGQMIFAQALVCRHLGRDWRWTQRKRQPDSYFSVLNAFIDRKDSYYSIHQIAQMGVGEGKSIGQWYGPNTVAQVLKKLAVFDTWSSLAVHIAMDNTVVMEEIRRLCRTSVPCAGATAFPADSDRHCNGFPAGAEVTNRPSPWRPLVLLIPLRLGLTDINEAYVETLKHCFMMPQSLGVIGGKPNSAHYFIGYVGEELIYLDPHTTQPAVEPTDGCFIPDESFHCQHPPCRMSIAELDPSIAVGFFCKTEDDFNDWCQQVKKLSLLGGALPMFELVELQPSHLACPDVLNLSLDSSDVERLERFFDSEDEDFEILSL
TIM10 inh: growth inhibitors of isogenic TIM10 control yeast, primary screen, counter-screen for tim10-1 yeast inhibitor project, luminescence, uHTS; S. cerevisiae TIM10 strain growth, BacTiter-Glo luminescence, 24 h; inhibition, % at 10 µM; actives 1.4% (n = 330,000); AID 463195, 2010;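 active = inhibition of 40% or more at the single tested concentration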;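 note: wild-type TIM10 isogenic control strain grown at permissive 25 °C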
tim10-1 inh: growth inhibitors of tim10-1 mutant yeast, primary screen, luminescence, uHTS | S. cerevisiae tim10-1 ts strain growth, BacTiter-Glo, 24 h | inhibition, % at 20 µM | actives 2.2% (n = 330,000) | AID 463190, 2010;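 active = inhibition of at least 40%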;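 note: mutant grown at 25 °C; 0% = DMSO wells with yeast and 100% = wells holding no yeast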
tim23-1 inh: growth inhibitors of tim23-1 mutant yeast, primary screen, luminescence, uHTS; S. cerevisiae tim23-1 growth, BacTiter-Glo luminescence, 24 h; inhibition, % at 20 µM; actives 1.3% (n = 330,000);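 active = growth inhibition of the mutant yeast at or above 50%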;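 note: temperature-sensitive mutant grown at 25 °C; plate controls were DMSO-treated mutant yeast for no effect and medium wells lacking yeast for full effect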
SKKanGAS inh: S. pyogenes SKKanGAS growth inhibitors in kanamycin, primary screen, streptokinase expression inhibitor project, SKKanGAS strain, BacTiter-Glo luminescence; actives 1.3% (n = 300,000); 6 h; inhibition, % at 7.5 µM;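 active = mean replicate score, as percent of positive control median, at least 50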;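 note: strain carries kanamycin resistance gene driven by streptokinase promoter and grows in 40 µg/ml kanamycin; loss of luminescence reflects streptokinase promoter inhibition or plain growth inhibition; 0% = median of DMSO wells and 100% = positive control at its reference dose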
TIM10 conf: growth inhibitors of wild-type TIM10 yeast, confirmation, counter-screen for tim10-1 synthetic lethality project, single concentration, luminescence, S. cerevisiae | AID 463215, 2010 | inhibition, % at 10 µM | shares compounds with TIM10 inh | actives 63% (n = 4,600) | S. cerevisiae tim10 strain growth, BacTiter-Glo luminescence, 24 h;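 active = inhibition of yeast growth at or above a set limit in either of two replicates at 10 µM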;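 note: this counterscreen used the strain with wild-type TIM10; 0% = yeast with DMSO and 100% = medium wells lacking yeast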
tim23-1 conf: tim23-1 mutant yeast growth inhibitors, confirmation, luminescence, single concentration. shares compounds with tim23-1 inh. S. cerevisiae tim23-1 growth, BacTiter-Glo luminescence, 24 h. inhibition, % at 20 µM. actives 83% (n = 4,400). AID 463218, 2010;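 active = inhibition above about 39% in either of two replicate wells at 20 µM, limit read from the data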;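 note: temperature-sensitive tim23-1 mutant grown at 25 °C; 0% = DMSO wells with yeast and 100% = medium wells without yeast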
* hit, by the source's call; / = not tested or not shown. Rows were chosen to be rich in hits. Some 4.7% of all compounds tested hit in one or more screens of this group.

SMILES	PfHsp90 yeast 2	ATG4B inh	TIM10 inh	tim10-1 inh	tim23-1 inh	SKKanGAS inh	TIM10 conf	tim23-1 conf
Cn1cnc2cc(NCc3ccccc3Cl)ccc21	-5	7	-1	20	8	-15	/	/
O=C(Nc1ccc(-c2cn3ccccc3n2)cc1)c1ccco1	22	-2	44*	-18	59*	0	1	59*
Cc1cccc(NC(=O)CCNS(=O)(=O)c2cccc3nsnc23)c1C	-13	2	11	-12	2	-4	/	/
CN1/C(=C\C(=O)c2cccs2)Sc2ccccc21	34	-6	63*	38	59*	3	60*	80*
O=[N+]([O-])c1ccc(/C=C/c2ccc3ccccc3n2)cc1	4	-6	1	11	23	-15	/	/
CCOc1cc(/C=N/NC(=O)c2nn(C)cc2Br)ccc1OCc1ccccc1	-23	0	9	8	10	-2	/	/
Cc1ccc(-c2nnc(N3CCCCCC3)c3ccccc23)cc1	0	0	44*	25	60*	4	15	54*
CC(C)=CCc1c(O)ccc(C(=O)Cc2ccccc2)c1O	-9	-9	41*	19	67*	23	58*	-32
CC1CCCCN1C(=S)NC(=O)c1cc(Br)ccc1Cl (stereo unspecified)	-1	1	41*	35	54*	/	44*	50*
COc1ccc(C(=O)Nc2nccs2)cc1	2	-10	-4	-3	28	-2	/	/
CCOC(=O)CS(=O)(=O)c1nc(-c2ccccc2)cc(C(F)(F)F)n1	-24	-4	44*	38	64*	-12	55*	-41
Cc1csc(=NC(=O)c2ccccc2)n1C	/	-8	44*	3	55*	4	38*	54*
Cc1[nH]c2ccccc2c1C(c1ccccn1)N1CCCC1 (stereo unspecified)	7	3	5	-1	4	-1	/	/
CC(C)(C)c1ccc(C(=O)NC(=S)NCc2cccnc2)cc1	9	3	41*	38	45	-1	30*	/
O=C(N/C(=C\c1ccc([N+](=O)[O-])cc1)C(=O)N1CCCCC1)c1ccccc1	-14	8	1	28	22	1	/	/
CCOC(=O)c1c(N)sc(C(=O)Nc2ccccc2)c1C	46	-7	41*	-8	55*	7	31	68*
C=CCS/C(N)=N\N=C\c1c(O)ccc2ccccc12	-9	-13	53*	24	53*	28	42*	71*
Cc1ccc(C2CC(c3ccc(NS(C)(=O)=O)cc3)=NN2C(=O)c2ccco2)cc1 (stereo unspecified)	-19	-9	13	7	10	5	/	/
O=C(Cc1ccccc1)Nc1cccc(S(=O)(=O)N2CCCCCC2)c1	35	-2	10	23	16	/	/	/
Cc1cc(=O)[nH]c2ccc(Cc3ccccc3)cc12	-14	-8	/	/	/	/	/	/
O=C(Nc1ccc2c(c1)CCC2)c1cc(F)cc(F)c1	13	-6	0	10	24	/	/	/
Cc1ccc(NC(=O)C(c2ccc(Cl)cc2)N2CCCCC2)cc1 (stereo unspecified)	/	3	/	/	/	/	/	/
COc1ccc(NC(=O)NCCCN2CCC(Cc3ccccc3)CC2)cc1	14	-7	-5	19	9	2	/	/
